# Compound activity (PubChem BioAssay)
# TRHR PAM = TRH receptor (human) allosteric enhancement. 360,000 compounds, 0.66% hits. AID 493056. enhancement, % at 2 µM. P34981. TRHR cells, fluo-8 calcium fluorescence, EC20 TRH enhancement; in the data active = enhancement above about 30%; also: 0% is about no effect
#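 Enhancer read-out: after compound pinning and an initial kinetic agonist-mode read, an EC20 of TRH (10 nM final) was injected and fluo-8 calcium signal (Ex 480/Em 530) followed at 1 s/cycle for 100 cycles in TRHR-expressing cells.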
# D1 antagonist = blocks dopamine activation of the human D1 receptor; HEK293 TREx D1 cells, calcium flux, dopamine EC80; hits give low values; activity change, negative = inhibition, % at 10 µM; P21728; 360,000 compounds, 3.2% hits; in the data active = activity change below about -30%; also: % is scaled to controls: 0 for no effect and ±100 for the full control effect
# Target sequence (P21728 whole entry, looked up): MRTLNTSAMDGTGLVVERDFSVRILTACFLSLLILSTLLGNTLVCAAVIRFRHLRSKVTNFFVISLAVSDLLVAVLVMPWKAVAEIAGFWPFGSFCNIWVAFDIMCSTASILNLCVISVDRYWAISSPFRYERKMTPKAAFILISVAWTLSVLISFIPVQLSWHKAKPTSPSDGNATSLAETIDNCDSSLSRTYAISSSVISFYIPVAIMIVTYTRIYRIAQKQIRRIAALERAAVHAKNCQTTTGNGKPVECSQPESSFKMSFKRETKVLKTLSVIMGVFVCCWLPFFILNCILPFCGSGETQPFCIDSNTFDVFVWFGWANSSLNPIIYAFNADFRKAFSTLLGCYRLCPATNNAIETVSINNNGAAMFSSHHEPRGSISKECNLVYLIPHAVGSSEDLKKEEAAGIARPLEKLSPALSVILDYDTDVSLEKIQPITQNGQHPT
#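 Kinetic fluorescence of a calcium dye serves as the read-out. D1-expressing Hek293 Trex cells, induced overnight at 30 C, are exposed to compound for 180 s before an EC80 dopamine addition, then read 180 s further.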
# D1 ag = activates the human D1 dopamine receptor; P21728; HEK293 T-REx D1 cells, calcium flux, agonist mode; activation, % at 2 µM; 360,000 compounds, 1% hits; also: 0% is about no effect
#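 Inducible HEK293 T-REx D1 cells, force-coupled to calcium signalling, were plated at 4000 cells/well with tetracycline and held overnight at 30 C. After no-wash calcium dye loading, compound-evoked calcium rise over 180 s flagged agonists.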
# TRHR ag = TRH receptor (human) agonism; activation, % at 2 µM; 360,000 compounds, 0.18% hits; TRHR cells, calcium flux fluo-8, FDSS agonist mode; P34981; also: 0% is about no effect
#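 Agonist-mode FDSS calcium read (Ex 480/Em 530, 1 s cycles) in 1536-well TRHR cells with fluo-8 dye, after 10-cycle baseline and 23 nL compound addition; TRH at EC20 (10 nM final) added afterwards for the enhancer phase.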
# D1 PAM = enhances dopamine response at the human D1 receptor; P21728; HEK293 TREx D1 cells, calcium flux, dopamine EC20 potentiation; potentiation, % at 10 µM; 360,000 compounds, 0.036% hits; AID 504651; in the data active = potentiation above about 30%; also: 0% is about no effect
# Starred values were filed as active, the others as inactive; · = not tested or not shown. An excerpt weighted towards active compounds, which were near 4.7% of everything screened. Rule as the data show it, unless noted: active = activation above about 30%; inactive = the rest.
SMILES,TRHR PAM,D1 antagonist,D1 ag,TRHR ag,D1 PAM
Cc1cc(=O)n(C(C)C(=O)N2CCCc3ccccc32)c2c1c(C)nn2-c1ccccc1 (configuration not stated),-2,14,7,-1,-3
CCN(CC)c1nc2c(S(=O)(=O)c3cccc(Cl)c3)nnn2c2ccsc12,-20,-40*,4,1,-6
CCN(CC)C(=O)c1sc(NC(=O)c2c(OC)cccc2OC)c(C#N)c1C,5,-30*,0,0,-3
Cc1nnc(N2C(=O)C(O)=C(C(=O)c3ccco3)C2c2ccc(C(C)C)cc2)s1 (configuration not stated),-2,-3,51*,15,-2
COc1ccc(N2CCN(C(=O)c3[nH]c4ccc(OC)cc4c3C)CC2)cc1,0,5,1,0,-7
Cc1nc(NCc2ccccc2)c2cc[nH]c2n1,8,-34*,6,0,-2
CC(C)CC(c1nnnn1Cc1ccc2c(c1)OCO2)N1CCC(C(N)=O)CC1 (configuration not stated),-2,-2,1,0,-2
COc1ccc(CNc2oc(COc3ccc(Cl)cc3)nc2C#N)cc1,-9,-30*,4,-2,-7
Cc1cc(C)n(-c2ccc(NC(=O)C3CCN(Cc4cnc(C)s4)CC3)cc2)n1,1,3,1,0,-1
CN1/C(=C\C(=O)COC(=O)c2ccc(O)c(O)c2)C(C)(C)c2ccccc21,13,-26,19,-1,-13
COC(=O)C1Cc2ccccc2CN1S(=O)(=O)c1ccc(F)cc1 (configuration not stated),-6,-36*,0,0,-3
O=C(CNc1ccccc1Cl)Nc1cc(S(=O)(=O)N2CCOCC2)ccc1Cl,-4,-33*,2,1,1
CC(=O)Nc1ccc(S(=O)(=O)Nc2nc3ccccc3nc2Nc2ccc3ccccc3c2)cc1,3,-2,5,2,-3
CCc1cc(C(=O)N2CCCC(C(=O)c3ccc(Oc4ccccc4)cc3)C2)n(C)n1 (configuration not stated),-3,-7,3,0,-7
CCN(CC)CCNC(=O)c1ccc(NC(=O)c2cc(-c3ccco3)nc3ccccc23)cc1,-5,-40*,2,1,1
CN(C)c1ccc(/C=C/c2ccc3ccccc3n2)cc1,16,-5,139*,38*,2
CC(C)OCCCNC(=O)c1cn(C)c2ccc(S(=O)(=O)N3CCCCCC3)cc2c1=O,4,-34*,4,-1,0
CCN(CC)S(=O)(=O)c1ccc2nc(NC(=O)c3cccnc3)sc2c1,15,11,2,0,1
COc1cc(/C=C/C(=O)/C=C(O)/C=C/c2ccc(O)c(OC)c2)ccc1O,-8,-16,262*,58*,-2
COc1cccc(/C=c2\s/c(=C/C(=O)c3ccc(C)cc3)[nH]c2=O)c1OC,1,-9,6,4,-3
Clc1ccc2[nH]c3c(N4CCC5(CC4)OCCO5)ncnc3c2c1,-5,-35*,9,3,-4
CCOc1ccc(N2CC(c3nc4ccccc4n3CCOc3ccccc3)CC2=O)cc1 (configuration not stated),0,2,2,1,0
Cc1cccc(C(=O)Nc2oc(-c3ccccc3)cc2C#N)c1,-3,-49*,6,0,-4
Nc1cccc(N2C(=O)c3cccc4c(N)ccc(c34)C2=O)c1,13,-9,156*,127*,-4
CCN1C(=O)CC(NC2CCN(C(=O)c3ccc(F)cc3)CC2)C1=O (configuration not stated),0,10,1,0,2
SMILES,TRHR PAM,D1 antagonist,D1 ag,TRHR ag,D1 PAM
CC(C)c1nc(C(=O)N2CCCC(CCC(=O)N(C)CCc3ccccn3)C2)cs1 (configuration not stated),-1,1,4,0,2
Cc1cc(NC(=O)c2ccccc2Cl)ccc1NC(=O)c1ccccc1,-1,-20,0,0,0
CCN1CCC(N(Cc2ccc3c(c2)OCO3)C(=O)Nc2cc(Cl)ccc2C(=O)OC)CC1,0,-9,49*,2,-3
O=C(CNS(=O)(=O)c1c(Cl)cccc1Cl)OCc1csc(-c2ccccc2)n1,-3,-48*,7,0,0
Cc1nc2ccn(Cc3ccco3)c(=O)c2cc1C(=O)NCc1ccccc1,1,-7,1,0,-2
CC(Oc1ccccc1)C(=O)Nc1ccc(S(=O)(=O)N2CCCC2)cc1 (configuration not stated),-8,0,23,2,0
CC(=O)c1cccc(NC(=O)NCc2ccc3c(c2)OCO3)c1,-2,3,1,0,11
Cc1ccc(C(=O)c2c[nH]c(C(=O)NCc3cccnc3)c2)cc1,4,-49*,3,-1,-10
Cc1cccc(OCC(=O)Nc2ccc3oc(-c4ccccc4F)nc3c2)c1,-4,6,2,1,0
CC1Oc2ccccc2C=C1/C=N/NC(=O)c1ccccc1O (configuration not stated),3,-40*,17,0,-1
Cc1[nH]nc(N2CCCCCC2)c1[N+](=O)[O-],0,-41*,1,0,-9
O=[N+]([O-])c1ccccc1CNc1ccc(F)c(Cl)c1,2,-1,-2,-1,7
CC1CCN(C(=O)c2ccc3c(c2)N(Cc2ccccc2)C(=O)c2ccccc2S3(=O)=O)CC1,4,-5,7,0,-3
O=C(NC1=NCCS1)c1cc(Cl)ccc1Cl,39*,4,5,0,-3
O=C(Nc1cccc(-c2cn3ccccc3n2)c1)c1cc2ccccc2oc1=O,-2,-35*,0,0,3
COc1cc(C(=O)CCN2CCC(c3ccccc3)C2)cc(OC)c1OC (configuration not stated),2,-17,-1,-1,-11
O=S(=O)(Nc1ncccn1)c1ccc(NC(=S)Nc2ccc(Cl)cc2)cc1,-2,-8,8,1,-1
CCCOc1ccc(C(F)(F)F)cc1NC(=O)CCc1c(C)noc1C,0,3,7,1,1
CCCc1ccc(Oc2cn[nH]c2-c2ccc(O)c(C)c2O)cc1,10,-17,33*,2,-11
Cc1cccc2sc(N(Cc3cccnc3)C(=O)CCS(=O)(=O)c3ccccc3)nc12,-2,·,8,0,4
O=[N+]([O-])c1ccc(OCC(O)CN(CCO)CCO)cc1 (configuration not stated),-2,-35*,4,0,-1
Cc1ccc(S(=O)(=O)N(C)CCCC(=O)Nc2ccc(F)cc2)cc1,-1,-13,3,-1,-3
O=C(O)/C=C/C(=O)N1CCN(c2cccc(Cl)c2)CC1,7,-41*,6,0,-20
Cc1ccc(-c2nc(N)sc2CC(=O)OCC(=O)NCCC(C)C)cc1,2,-57*,1,0,-5
